Source: PubChem BioAssay
VDR inhibitor: inhibitors of human vitamin D receptor; P11473; VDR-SRC2-3 peptide fluorescence polarization, 2 h; Potency, µM, without a hit: max response, negative = inhibition, most hits filed as inhibitors; 400,000 compounds, 0.93% hits; AID 504847; note: % is set by controls: 0 for no effect and ±100 for the full control effect
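Compounds are added to VDR with labelled SRC2-3 coactivator peptide and held 2 h at room temperature. Inhibition of the VDR–peptide interaction is then read as a change in fluorescence polarization.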
Tb PFK inh: blocks T. brucei phosphofructokinase | O15648 | T. brucei PFK, ADP-Glo luminescence | Potency, µM (highest dose often 57.5 µM), for the others: top-dose activity, negative = inhibition, hits mostly inhibitors | 330,000 compounds, 0.17% hits | AID 485367;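 note: 0% = uninhibited 1x PFK enzyme wells and -100% = no-enzyme wells; nearly all actives have a fitted effect of over 60% in size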
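Luminescent ADP detection (ADP-Glo, two-step: ATP depletion then ADP-to-ATP conversion for luciferase) reported PFK activity after 45 min room-temperature reaction of 1.25 nM enzyme with 0.5 mM F6P and 0.1 mM ATP at pH 8.0.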
BRCA1 expr act: increases BRCA1 expression; AID 624202; MCF7-BRCA1-FFLuc reporter, luminescence, 48 h; response scale: scaled: vehicle 0%, 10 µM genistein 100%; 380,000 compounds, 1.1% hits; Potency, µM (doses to about 46.1 µM), without a hit: top-dose activation, hits mostly activators; note: nearly all actives have a fitted effect of over 80% in size
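Reporter cells (MCF7, BRCA1 promoter-firefly luciferase) received library compounds across a concentration series for 48 h. End-point luminescence was measured and concentration-effect curves derived after normalization.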
PLK1 PBD block: PLK1 (human) polo-box domain binding inhibition; Plk1 PBD binding of FITC phosphopeptide, fluorescence polarization; Potency, µM, without a hit: max response, negative = inhibition, actives largely listed as inhibitors; 360,000 compounds, 2.8% hits; AID 720504; note: series mostly up to about 57 µM; % is set by controls: 0 for no effect and ±100 for the full control effect; nearly all actives have a fitted effect of over 65% in size
Target sequence (P53350 whole entry, looked up, the tested form may be a part): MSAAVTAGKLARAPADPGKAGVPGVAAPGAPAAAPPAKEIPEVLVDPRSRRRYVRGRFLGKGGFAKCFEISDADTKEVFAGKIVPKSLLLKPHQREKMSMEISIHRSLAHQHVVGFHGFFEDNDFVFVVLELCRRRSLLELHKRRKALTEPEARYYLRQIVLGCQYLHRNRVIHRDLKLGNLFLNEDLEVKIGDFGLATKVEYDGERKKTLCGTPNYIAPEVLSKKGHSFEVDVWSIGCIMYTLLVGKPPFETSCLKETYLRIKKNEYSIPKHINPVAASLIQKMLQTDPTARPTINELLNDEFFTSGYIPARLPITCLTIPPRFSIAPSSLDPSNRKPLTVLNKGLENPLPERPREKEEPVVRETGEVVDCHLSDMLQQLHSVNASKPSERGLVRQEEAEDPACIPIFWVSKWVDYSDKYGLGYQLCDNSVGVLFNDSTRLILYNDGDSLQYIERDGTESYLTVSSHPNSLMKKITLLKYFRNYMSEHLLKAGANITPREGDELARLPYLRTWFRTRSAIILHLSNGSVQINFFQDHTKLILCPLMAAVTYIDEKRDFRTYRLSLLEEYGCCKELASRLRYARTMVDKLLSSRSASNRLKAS
Starred values were filed as active, the others as inactive; ? = inconclusive; . = not tested or not shown. Compounds with a hit are over-represented: about 3.9% of the library has one in this group of screens. Calls come from the whole dose curve; as a rule, active = well fitted curve in the direction sought with a large enough effect; inconclusive = small, poorly fitted or top-dose-only effect, or another doubt; inactive = no such curve, though single readings can be large; an effect the other way counts as inactive or inconclusive. Potency is the fitted concentration of half-maximal effect.

SMILES	VDR inhibitor	Tb PFK inh	BRCA1 expr act	PLK1 PBD block
CC1CCN(c2nc3ccc(C(=O)NCc4ccccc4Cl)cc3s2)CC1	7.9%	.	51.6%	.
COc1ccc(-c2nnc(SCc3ccccc3F)o2)cc1OC	1.0%	3.7%	80.4%	-0.7%
C#CCOc1ccc(/C=C2/C(=O)N(c3ccc(S(N)(=O)=O)cc3)N=C2C)cc1OC	.	.	21.5%	1.19µM*
COc1ccc(C(=O)N/C(=C/c2cccnc2)C(=O)Nc2cccc(C(C)=O)c2)cc1OC	-14.0%	0.3%	-10.3%	29.9µM*
OCCN(CCO)c1nc(N2CCCCC2)c2nc(N(CCO)CCO)nc(N3CCCCC3)c2n1	-19.6%	-10.8%	-22.5%	11.9µM*
Cc1ccc2c(c1)N(CCCC(=O)Nc1cccc(C(F)(F)F)c1)C(=O)CO2	?	-6.1%	-5.8%	26.7µM*
C[C@@H]1CN([C@@H](C)CO)C(=O)CCCn2cc(nn2)CO[C@H]1CN(C)C(=O)Oc1ccccc1	.	.	22.1%	-3.8%
CN(C)C(=O)COC(=O)c1ccccc1OCC(=O)Nc1ccc(Br)cc1	.	.	-1.1%	.
CCOC(=O)c1c(N)sc2c1CCN(Cc1ccccc1)C2	39.8µM*	.	-24.2%	.
N#C/C(=C\c1ccccc1)C(=O)N1CCN(c2ccccc2F)CC1	44.7µM*	-7.1%	9.4%	-16.5%
Cc1c(Cl)cccc1NC(=O)Cn1nnc(-c2nc(-c3ccccc3)no2)c1N	4.4%	.	.	.
O=C(NC(Nc1nc2ccccc2s1)(C(F)(F)F)C(F)(F)F)c1ccccc1	4.4%	4.8%	70.6%	-20.4%
COc1ccccc1N1CCN(C(=O)C2CCN(S(=O)(=O)c3cn(C)cn3)CC2)CC1	4.9%	.	.	.
Cc1nnc(SCC(=O)Nc2nsc(-c3ccc(C(C)(C)C)cc3)n2)s1	?	-0.6%	1.12µM*	-29.5%
CC1CCc2c(sc(NC(=O)CSc3nc(N)cc(=O)[nH]3)c2C(N)=O)C1 (centres undefined)	-11.9%	0.0%	-47.4%	-7.4%
O=c1c2ccccc2oc2ccc(C#CC3(O)CCCCC3)cc12	-13.9%	.	16.2%	1.9%
CCn1ncc(/C=C/C(=O)c2ccccc2)c1C	-15.9%	0.1%	11.2µM*	-12.2%
Cc1cc2ccccc2n1CCNC(=O)c1ccc(Br)o1	79.4µM*	-1.2%	54.7%	-24.6%
Cc1ccc(Nc2ncccc2C(=O)O)cc1C	?	-2.0%	?	?
COc1ccc(NC(=O)N2CCc3ccccc3C2)cc1	8.4%	-2.9%	7.94µM*	-4.2%
Cc1cc(C(=O)Nc2cnc3ccccc3c2)ccc1[N+](=O)[O-]	1.2%	3.8%	3.16µM*	-7.0%
CCCCCC(=O)Nc1cccc(S(=O)(=O)NC2=NCCCCC2)c1	-19.8%	2.6%	-18.8%	-15.9%
COc1cc(NC(=O)CSc2ncnc3sc4c(c23)CCCC4)c(C(=O)O)cc1OC	-21.4%	-2.3%	-2.3%	26.7µM*
Cc1ccsc1C(=O)NCCc1c[nH]c2ccccc12	-9.5%	3.9%	12.6µM*	-5.3%
CCS(=O)(=O)C1=NSC2=NC(=O)/C(=C\c3ccc(OC(=O)c4ccco4)c(OC)c3)C(=N)N21	-25.5%	-13.0%	-4.3%	?
SMILES	VDR inhibitor	Tb PFK inh	BRCA1 expr act	PLK1 PBD block
COc1ccc(S(=O)(=O)N(CCO)c2ccccc2CN(C)C/C=C/c2ccc(Cl)cc2)cc1	-1.8%	.	.	.
COc1ccc(OCCC(=O)N2CCCCC2)cc1	-12.0%	9.3%	11.2µM*	-16.4%
CCCN1C(=S)SC(C)(C)C1/[N+]([O-])=C/c1cccnc1 (centres undefined)	-3.7%	-1.3%	9.6%	23.8µM*
Oc1c(C(c2ccccn2)N2CCCCC2)cc(Cl)c2cccnc12 (centres undefined)	?	11.3%	-15.9%	29.9µM*
COc1ccc(CNc2ncnc3ccc(-c4cccc(C#N)c4)cc23)c(OC)c1	2.6%	.	.	.
Cc1cccc(NC(=O)c2ccccc2Br)n1	-11.8%	-2.3%	0.0%	26.7µM*
NC(c1cccc(F)c1)c1nc(-c2ccc(Cl)cc2)cs1 (centres undefined)	.	.	23.8%	-10.2%
O=C(CC(=O)c1ccccc1)CC(O)(C=Cc1ccccc1)c1ccccc1 (centres undefined)	-23.3%	.	-9.3%	4.5%
Cn1c(SCC(=O)NNC(=O)Cc2ccccc2)nc2ccccc2c1=O	?	1.2%	-4.4%	3.36µM*
COc1ccc2oc(=O)c(-c3nc(C)cs3)cc2c1	-1.4%	-8.1%	?	-7.6%
Cc1ccc(-c2ccc(/C=N/NC(N)=S)o2)cc1	89.1µM*	1.8%	25.0%	5.97µM*
C=CCn1nnnc1-c1cccc(Cl)c1	-4.7%	-4.6%	-6.3%	26.7µM*
CN(C)c1ncnc2c1ncn2[C@H]1CN(Cc2cccs2)C[C@@H](CO)O1	.	.	0.6%	8.6%
O=C(CSc1ccc(Cl)cc1)Nn1cnnc1	70.8µM*	1.3%	10.0%	10.6µM*
O=C(Nc1cccc(F)c1F)C1CCN(c2ncccn2)CC1	11.6%	.	1.9%	.
O=C(Cc1cccs1)Nc1ccc(N2CCOCC2)cc1	10.0%	-17.9%	7.94µM*	-4.0%
CCCCCc1c(O)nc(SCC(=O)NCC2CCCO2)[nH]c1=O (centres undefined)	-4.4%	-4.6%	-0.6%	26.7µM*
O=C(CSc1cccc[n+]1[O-])c1cccs1	7.4%	1.1%	0.0%	23.8µM*
Cc1oc2c(c1C(=O)O)C(=O)c1ccccc1C2=O	-20.0%	29.8%	?	1.1%
C[C@@H](C(=O)Nc1nc(-c2ccccn2)cs1)N1C(=O)C2CCCCC2C1=O (some centres undefined)	?	-5.4%	-33.8%	16.8µM*
O=C(O)c1cccc(S(=O)(=O)NCCC(c2ccccc2)c2ccccc2)c1	4.3%	-2.6%	-10.4%	0.2%
O=c1c(O)c(-c2ccccc2)oc2cccc(O)c12	14.6%	.	.	.
Cc1cccc(NC(=O)CSC2=Nc3ccccc3C3=NC(CC(=O)NCc4cccs4)C(=O)N23)c1 (centres undefined)	1.3%	.	.	.
COC(=O)c1ccc(Oc2ccc(C(C)(C)C)cc2)c([N+](=O)[O-])c1	23.2%	-3.9%	-11.1%	-0.8%
CCN(C(=O)COC(=O)CSc1ccc([N+](=O)[O-])cc1)C1CCS(=O)(=O)C1 (centres undefined)	?	-0.3%	-16.6%	7.52µM*
SMILES	VDR inhibitor	Tb PFK inh	BRCA1 expr act	PLK1 PBD block
COc1ccc(-c2cc(C)no2)cc1S(=O)(=O)N1CCN(c2ccc(C(C)=O)cc2)CC1	10.8%	.	.	.
COc1ccc(CCNC(=O)NCc2noc3ccc(C)cc23)c(OC)c1	-0.9%	.	.	.
CS(=O)(=O)Nc1cccc(-c2ccc3ncnc(N4CCOCC4)c3c2)c1	44.7µM*	.	.	.
COc1ccc(C(=O)/C=C/c2ccc(OC)c(O)c2)c(F)c1	89.1µM*	?	-21.8%	-11.1%
CC(C)(C)c1ccc(OCc2cc(=O)n3c4c(sc3n2)CCCC4)cc1	-1.2%	.	19.6%	.
CCOc1ccc(C2CC(=O)c3c([nH]c(C(=O)OCC4CCCCC4)c3C)C2)cc1 (centres undefined)	-6.6%	.	.	.
COc1cc(C2C(C(=O)Nc3ccccc3C)=C(C)Nc3ncnn32)ccc1OCC(N)=O (centres undefined)	-3.9%	.	16.0%	.
Cc1cc2nc3c(nc2cc1C)C(O)=C3O	-19.5%	1.1%	-12.1%	8.44µM*
CC(C)(C)N/N=C1\CC(c2ccccc2)Oc2ccccc21 (centres undefined)	-4.9%	-1.4%	-19.6%	29.9µM*
CCOc1cc(C(=O)OCc2cc(=O)n3nc(CC)sc3n2)cc(OCC)c1OCC	17.2%	.	1.6%	.
CC1=C(C#N)C(=O)NC(=O)/C1=C\c1ccc(-c2ccc(C)cc2[N+](=O)[O-])o1	?	19.4%	-1.2%	8.44µM*
